# PubChem BioAssay (Tox21)
# A number with no mark means an inactive call. Results filed as inconclusive are left out. Where a call stands in place of a potency, no number is given. Active and inactive are the calls of the source. Unless noted, calls come from the whole dose curve; as a rule, active = well fitted curve in the direction sought with a large enough effect in the repeat runs; inconclusive = weak or mixed curves; inactive = no such curve, though single readings can be large; an effect the other way counts as inactive or inconclusive.
# What was measured:
# [1] = qHTS assay to identify small molecule agonists of the sonic hedgehog signaling (Shh) pathway (AID 1259368; calls by dose curve; note: series mostly up to about 92 µM; nearly all actives have a fitted effect of over 15% in size)
# In short: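 NIH/3T3-derived 3T3Gli1-Luc cells carrying a stably integrated Gli1 response element–firefly luciferase reporter were plated, left 4 hr at 37 C, then given compounds in DMSO for 24 hr. Luminescence was read 30 min after adding luciferase reagent.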
# [2] = target: Estrogen receptor beta (Homo sapiens) (UniProt Q92731); experiment: qHTS assay to identify small molecule agonists of the estrogen receptor beta (ER-beta) signaling pathway (AID 1259377; active = well fitted activation curve with a large enough effect in the signal ratio in the repeat runs, not every such curve was filed as active; the % refers to the signal ratio)
# Sequence of Estrogen receptor beta (Homo sapiens) (Q92731 whole entry, looked up): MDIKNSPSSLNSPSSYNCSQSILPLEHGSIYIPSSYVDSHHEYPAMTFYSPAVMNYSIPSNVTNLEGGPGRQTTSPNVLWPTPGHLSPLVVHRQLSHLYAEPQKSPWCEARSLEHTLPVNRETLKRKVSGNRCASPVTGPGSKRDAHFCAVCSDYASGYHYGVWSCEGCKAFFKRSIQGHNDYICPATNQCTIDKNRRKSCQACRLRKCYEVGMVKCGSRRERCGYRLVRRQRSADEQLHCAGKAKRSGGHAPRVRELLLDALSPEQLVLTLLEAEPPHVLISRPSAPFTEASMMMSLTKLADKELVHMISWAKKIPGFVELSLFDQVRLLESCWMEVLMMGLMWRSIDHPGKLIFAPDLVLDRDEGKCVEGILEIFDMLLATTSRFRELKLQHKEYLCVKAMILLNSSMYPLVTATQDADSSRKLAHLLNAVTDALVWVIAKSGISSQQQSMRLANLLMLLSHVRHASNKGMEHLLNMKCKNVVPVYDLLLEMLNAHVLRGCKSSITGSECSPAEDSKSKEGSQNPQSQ
# In short: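 HEK293T ER-beta-UAS-bla; 2% charcoal-stripped FBS; cells pre-incubated 6 hr, compound 16 hr, 37C/5% CO2; LiveBLAzer B/G FRET substrate 2 h RT; fluorescence intensity read.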
# [3] = target: Estrogen receptor beta (Homo sapiens) (UniProt Q92731); experiment: qHTS assay to identify small molecule antagonists of the estrogen receptor beta (ER-beta) signaling pathway (AID 1259378; active = well fitted inhibition curve with a large enough effect in the signal ratio in the repeat runs, not every such curve was filed as active; the % refers to the signal ratio)
# In short: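 ER-beta-UAS-bla HEK293T cells in 2% charcoal-stripped FBS medium treated with compound plus 1nM final 17-beta-estradiol for 16 hr at 37C. Beta-lactamase reporter read by FRET substrate fluorescence after 2 hours at room temperature.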
# [4] = qHTS assay to identify small molecule agonists of the estrogen receptor beta (ER-beta) signaling pathway - cell viability counter screen (AID 1259380); note: nearly all actives have a fitted effect of over 30% in size; note: potency is the fitted concentration of half-maximal effect
# In short: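 ER-beta-UAS-bla HEK293T cells in medium with 2% charcoal-stripped FBS were preincubated 6 hr at 37C, dosed with compound in DMSO for 16 hr, then after the bla read, CellTiter-Glo was added for 30 min at room temperature; luminescence recorded.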
# [5] = target: Estrogen receptor (Homo sapiens) (UniProt P03372); experiment: qHTS assay to identify small molecule agonists of the estrogen receptor alpha (ER-alpha) signaling pathway in the presence of an antagonist (AID 1259383; calls by dose curve; note: top concentration of the series differs between compounds; nearly all actives have a fitted effect of over 15% in size)
# Sequence of Estrogen receptor (Homo sapiens) (P03372 whole entry, looked up): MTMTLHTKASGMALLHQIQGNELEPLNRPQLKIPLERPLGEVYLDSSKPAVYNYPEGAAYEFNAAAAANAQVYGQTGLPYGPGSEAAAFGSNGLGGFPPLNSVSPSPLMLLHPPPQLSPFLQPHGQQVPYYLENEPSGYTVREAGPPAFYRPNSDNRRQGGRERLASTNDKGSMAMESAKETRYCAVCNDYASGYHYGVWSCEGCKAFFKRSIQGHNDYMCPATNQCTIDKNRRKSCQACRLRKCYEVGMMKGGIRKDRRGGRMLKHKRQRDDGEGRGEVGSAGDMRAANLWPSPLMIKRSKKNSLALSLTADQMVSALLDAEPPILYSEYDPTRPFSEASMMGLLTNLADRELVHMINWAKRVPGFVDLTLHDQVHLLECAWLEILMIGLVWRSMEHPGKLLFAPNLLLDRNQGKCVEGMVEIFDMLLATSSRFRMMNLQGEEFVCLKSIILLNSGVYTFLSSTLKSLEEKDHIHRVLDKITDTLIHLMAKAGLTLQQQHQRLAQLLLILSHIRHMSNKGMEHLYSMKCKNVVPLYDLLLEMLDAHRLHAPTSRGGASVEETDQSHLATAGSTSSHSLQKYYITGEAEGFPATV
# In short: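 VM7Luc4E2 cells (endogenous full-length ER-alpha, 4×ERE-luciferase) were precultured 5 days in phenol red-free medium with 10% charcoal-stripped FBS, given 10.0nM ICI-182,780 (final), then treated with compounds at 15 concentrations for 22hr at 37C; luminescence read with ONE-Glo.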
# [6] = qHTS assay to identify small molecule agonists or antagonists of the thyroid stimulating hormone receptor (TSHR) signaling pathway - wild type cell line counter screen (AID 1259384; calls by dose curve)
# In short: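 Wild-type Hek293 cells, 800/well, 18 h at 37C, then compound with Ro20-1724 for 30 min RT. cAMP by HTRF (cAMP-d2/anti-cAMP cryptate), 1 h RT, fluorescence read. 15 concentrations, triplicates.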
# [7] = target: Thyrotropin receptor (Homo sapiens) (UniProt P16473); experiment: qHTS assay to identify small molecule antagonists of the thyroid stimulating hormone receptor (TSHR) signaling pathway (AID 1259385; calls by dose curve; note: nearly all actives have a fitted effect of over 20% in size; note: potency is the fitted concentration of half-maximal effect)
# Sequence of Thyrotropin receptor (Homo sapiens) (P16473 whole entry, looked up): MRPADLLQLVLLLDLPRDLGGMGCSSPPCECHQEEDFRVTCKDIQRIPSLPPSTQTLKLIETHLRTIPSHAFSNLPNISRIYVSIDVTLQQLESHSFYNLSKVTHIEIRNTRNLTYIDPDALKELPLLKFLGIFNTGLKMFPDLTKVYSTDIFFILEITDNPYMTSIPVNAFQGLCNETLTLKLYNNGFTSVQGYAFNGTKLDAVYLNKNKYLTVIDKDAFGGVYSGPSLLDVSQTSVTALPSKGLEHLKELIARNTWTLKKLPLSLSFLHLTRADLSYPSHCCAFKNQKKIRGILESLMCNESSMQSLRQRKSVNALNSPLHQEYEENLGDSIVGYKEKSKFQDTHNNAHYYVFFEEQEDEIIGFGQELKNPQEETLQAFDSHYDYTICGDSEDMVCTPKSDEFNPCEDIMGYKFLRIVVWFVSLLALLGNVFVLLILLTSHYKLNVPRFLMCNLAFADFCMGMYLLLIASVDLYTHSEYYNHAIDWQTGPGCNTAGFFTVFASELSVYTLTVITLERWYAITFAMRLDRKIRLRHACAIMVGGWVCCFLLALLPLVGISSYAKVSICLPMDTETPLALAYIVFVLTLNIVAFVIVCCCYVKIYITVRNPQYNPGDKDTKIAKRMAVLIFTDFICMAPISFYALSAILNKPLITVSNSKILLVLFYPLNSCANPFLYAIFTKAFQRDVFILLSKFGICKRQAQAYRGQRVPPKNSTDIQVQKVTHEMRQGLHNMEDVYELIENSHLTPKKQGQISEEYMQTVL
# In short: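 TSHR-HEK293 cells (800/well) plated 18 h, then compounds with Ro20-1724 and TSH at 1.5 ng/mL final, 30 min at room temperature. cAMP quantified by HTRF (cAMP-d2/anti-cAMP-cryptate, 1 h); 15 concentrations in triplicate.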
# [8] = qHTS assay to identify small molecule agonists of the estrogen receptor alpha (ER-alpha) signaling pathway in the presence of an antagonist - cell viability counter screen (AID 1259386);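 note: series mostly up to about 92 µM; cells exposed to compounds for 22 h at 37 °C before the viability read; nearly all actives have a fitted effect of over 30% in size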
# In short: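 VM7Luc4E2 cells (endogenous full-length ER-alpha, 4×ERE-luciferase) were held 5 days in phenol red-free medium with 10% charcoal-stripped FBS, plated, then given 10.0nM ICI-182,780 and compounds at 15 concentrations for 22hr at 37C; viability read by CellTiter-Fluor fluorescence.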
# [9] = target: Progesterone receptor (Homo sapiens) (UniProt P06401); experiment: qHTS assay to identify small molecule agonists of the progesterone receptor (PR) signaling pathway (AID 1346784; calls by dose curve; note: nearly all actives have a fitted effect of over 30% in size)
# Sequence of Progesterone receptor (Homo sapiens) (P06401 whole entry, looked up): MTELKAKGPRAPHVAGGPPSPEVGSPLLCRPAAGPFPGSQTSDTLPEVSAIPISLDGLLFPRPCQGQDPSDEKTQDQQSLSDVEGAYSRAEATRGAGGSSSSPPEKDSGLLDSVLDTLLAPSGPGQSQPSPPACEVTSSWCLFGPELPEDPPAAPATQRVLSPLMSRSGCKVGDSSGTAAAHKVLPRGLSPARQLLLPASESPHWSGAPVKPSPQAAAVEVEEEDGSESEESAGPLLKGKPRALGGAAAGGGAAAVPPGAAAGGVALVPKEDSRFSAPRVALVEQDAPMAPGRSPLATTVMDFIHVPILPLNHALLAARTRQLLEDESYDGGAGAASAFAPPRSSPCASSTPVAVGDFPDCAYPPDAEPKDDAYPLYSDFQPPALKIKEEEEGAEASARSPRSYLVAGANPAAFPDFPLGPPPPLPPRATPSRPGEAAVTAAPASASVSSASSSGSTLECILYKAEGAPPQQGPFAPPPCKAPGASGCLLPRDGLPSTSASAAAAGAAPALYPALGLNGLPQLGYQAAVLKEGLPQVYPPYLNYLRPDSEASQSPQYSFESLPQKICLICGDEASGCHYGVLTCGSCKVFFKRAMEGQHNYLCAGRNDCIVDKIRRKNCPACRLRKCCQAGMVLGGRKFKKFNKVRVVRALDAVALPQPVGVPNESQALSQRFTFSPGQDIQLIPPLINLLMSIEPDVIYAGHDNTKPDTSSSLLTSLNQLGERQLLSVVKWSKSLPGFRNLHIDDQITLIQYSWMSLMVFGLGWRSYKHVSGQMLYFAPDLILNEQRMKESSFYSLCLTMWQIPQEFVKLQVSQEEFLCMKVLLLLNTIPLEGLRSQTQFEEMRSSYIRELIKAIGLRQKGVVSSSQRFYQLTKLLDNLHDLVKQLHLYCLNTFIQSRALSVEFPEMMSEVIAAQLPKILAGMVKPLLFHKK
# In short: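 Beta-lactamase reporter read-out: after 16 hr compound treatment at 37C and a further 2 hr at room temperature with LiveBLAzer B/G FRET substrate, fluorescence was measured in PR-UAS-bla HEK 293T cells grown in 2% charcoal-stripped serum.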
# [10] = qHTS assay to identify small molecule agonists of the progesterone receptor (PR) signaling pathway - cell viability counter screen (AID 1346799; calls by dose curve; note: nearly all actives have a fitted effect of over 45% in size)
# In short: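 Luminescence from CellTiter-Glo, added after the beta-lactamase FRET read in the same wells, gave cytotoxicity in PR-UAS-bla HEK293T cells treated with compounds for 16 hr at 37C.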
# [11] = qHTS assay to identify small molecule antagonists of the TGF-beta/Smad signaling pathway - cell viability counter screen (AID 1346824); note: nearly all actives have a fitted effect of over 50% in size
# In short: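 SBE-bla HEK 293T cells, incubated overnight, then compound plus 0.25 ng/mL TGF-beta1 (stock added) for 5 hr at 37 C. Viability was read in the same wells by CellTiter-Glo luminescence after 30 min at room temperature.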
# [12] = qHTS assay to identify small molecule agonists of the TGF-beta/Smad signaling pathway - cell viability counter screen (AID 1346829); note: top concentration of the series differs between compounds; nearly all actives have a fitted effect of over 45% in size
# In short: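 After overnight seating at 37 C and 5% CO2, reporter cells got compounds for 5 hr and FRET substrate for 2 hr; cell viability then came from CellTiter-Glo luminescence.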
# [13] = qHTS assay to identify small molecule agonists of the TGF-beta/Smad signaling pathway (AID 1346859; active = well fitted activation curve with a large enough effect in the signal ratio in the repeat runs, not every such curve was filed as active; the % refers to the signal ratio; note: series mostly up to about 77 µM)
# In short: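 SBE-bla HEK 293T, 4,000 cells/well, plated o/n; cpd in DMSO, 5 hr, 37 C/5% CO2; B/G FRET substrate 2 hr RT; ex 405, em 460/530 nm.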
# [14] = target: Thyrotropin-releasing hormone receptor (Homo sapiens) (UniProt P34981); experiment: qHTS assay to identify small molecule antagonists of the thyrotropin-releasing hormone receptor (TRHR) signaling pathway (AID 1346877; active = well fitted inhibition curve with a large enough effect in the repeat runs, not every such curve was filed as active; note: series mostly up to about 51 µM)
# Sequence of Thyrotropin-releasing hormone receptor (Homo sapiens) (P34981 whole entry, looked up): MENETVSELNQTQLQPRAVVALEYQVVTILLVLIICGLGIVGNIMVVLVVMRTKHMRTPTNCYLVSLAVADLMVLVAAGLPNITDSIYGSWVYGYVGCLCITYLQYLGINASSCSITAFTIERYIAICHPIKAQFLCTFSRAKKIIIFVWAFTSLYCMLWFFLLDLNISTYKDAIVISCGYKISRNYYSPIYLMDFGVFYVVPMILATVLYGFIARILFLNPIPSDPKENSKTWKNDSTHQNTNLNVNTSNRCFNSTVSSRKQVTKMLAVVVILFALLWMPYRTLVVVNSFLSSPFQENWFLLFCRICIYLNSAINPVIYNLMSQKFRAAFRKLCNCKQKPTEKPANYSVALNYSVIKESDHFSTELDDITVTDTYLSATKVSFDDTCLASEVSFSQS
# In short: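 TRHR-expressing HEK293 cells were seeded, cultured 18 h at 37 °C, then loaded with calcium dye for 2 h. Compounds were pre-incubated 5 min at room temperature before 1 nM TRH (final) was added, and kinetic fluorescence was recorded for 3 min.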
# [15] = qHTS assay to identify small molecule antagonists of the sonic hedgehog signaling (Shh) pathway (AID 1259369; calls by dose curve; note: nearly all actives have a fitted effect of over 45% in size)
# In short: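 NIH/3T3-derived 3T3Gli1-Luc cells with stably integrated Gli1-Luc reporter were preincubated 4hr at 37 C, then given compounds in DMSO plus Shh conditioned medium and incubated 24hr. Firefly luciferase luminescence read after 30min reagent at room temperature.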
# [16] = qHTS assay to identify small molecule antagonists of the estrogen receptor beta (ER-beta) signaling pathway - cell viability counter screen (AID 1259382); note: series mostly up to about 92 µM; nearly all actives have a fitted effect of over 55% in size
# In short: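 ER-beta-UAS-bla HEK293T cells (2,000/well, 2% charcoal-stripped FBS) were pre-incubated 6 hr at 37C, then given compound plus 1nM final 17-beta-estradiol for 16 hr. Viability was read in the same wells by CellTiter-Glo luminescence after 30 min at room temperature.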
# [17] = target: Progesterone receptor (Homo sapiens) (UniProt P06401); experiment: qHTS assay to identify small molecule antagonists of the progesterone receptor (PR) signaling pathway (AID 1346795; active = well fitted inhibition curve with a large enough effect in the signal ratio in the repeat runs, not every such curve was filed as active; the % refers to the signal ratio; note: potency is the fitted concentration of half-maximal effect)
# In short: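 Read-out is fluorescence from the LiveBLAzer B/G FRET substrate, cleaved by a UAS-controlled beta-lactamase in PR-UAS-bla HEK293T cells after 16 hr exposure to compound plus 1 nM promegestone (final), followed by 2 hr at room temperature.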
# [18] = qHTS assay to identify small molecule antagonists of the progesterone receptor (PR) signaling pathway - cell viability counter screen (AID 1346798); note: nearly all actives have a fitted effect of over 50% in size; note: potency is the fitted concentration of half-maximal effect;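 for activity change, negative = cytotoxicity: HEK293T PR-UAS-bla cells stimulated with the agonist R5020; series mostly up to about 92 µM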
# In short: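 HEK293T PR-UAS-bla, 2% charcoal-stripped FBS; 4 hr pre-plate; cpd + R5020, 16 h 37C; LiveBLAzer read first; then CellTiter-Glo 30 min RT, luminescence.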
# [19] = qHTS assay to identify small molecule agonists of the androgen receptor (AR) signaling pathway in the presence of an antagonist - cell viability counter screen (AID 1259379); note: series mostly up to about 92 µM; nearly all actives have a fitted effect of over 25% in size
# In short: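 MDA-kb2 human breast carcinoma cells (stable MMTV-luciferase, AR/GR responsive) were seeded 3,000 cells/well, pre-incubated 5 hr at 37C without CO2, then given 3.0uM nilutamide and compounds at 15 concentrations for 16 hr. Viability was read by CellTiter-Fluor fluorescence.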
# [20] = target: Androgen receptor (Homo sapiens) (UniProt P10275); experiment: qHTS assay to identify small molecule agonists of the androgen receptor (AR) signaling pathway in the presence of an antagonist (AID 1259381; calls by dose curve; note: nearly all actives have a fitted effect of over 15% in size)
# Sequence of Androgen receptor (Homo sapiens) (P10275 whole entry, looked up): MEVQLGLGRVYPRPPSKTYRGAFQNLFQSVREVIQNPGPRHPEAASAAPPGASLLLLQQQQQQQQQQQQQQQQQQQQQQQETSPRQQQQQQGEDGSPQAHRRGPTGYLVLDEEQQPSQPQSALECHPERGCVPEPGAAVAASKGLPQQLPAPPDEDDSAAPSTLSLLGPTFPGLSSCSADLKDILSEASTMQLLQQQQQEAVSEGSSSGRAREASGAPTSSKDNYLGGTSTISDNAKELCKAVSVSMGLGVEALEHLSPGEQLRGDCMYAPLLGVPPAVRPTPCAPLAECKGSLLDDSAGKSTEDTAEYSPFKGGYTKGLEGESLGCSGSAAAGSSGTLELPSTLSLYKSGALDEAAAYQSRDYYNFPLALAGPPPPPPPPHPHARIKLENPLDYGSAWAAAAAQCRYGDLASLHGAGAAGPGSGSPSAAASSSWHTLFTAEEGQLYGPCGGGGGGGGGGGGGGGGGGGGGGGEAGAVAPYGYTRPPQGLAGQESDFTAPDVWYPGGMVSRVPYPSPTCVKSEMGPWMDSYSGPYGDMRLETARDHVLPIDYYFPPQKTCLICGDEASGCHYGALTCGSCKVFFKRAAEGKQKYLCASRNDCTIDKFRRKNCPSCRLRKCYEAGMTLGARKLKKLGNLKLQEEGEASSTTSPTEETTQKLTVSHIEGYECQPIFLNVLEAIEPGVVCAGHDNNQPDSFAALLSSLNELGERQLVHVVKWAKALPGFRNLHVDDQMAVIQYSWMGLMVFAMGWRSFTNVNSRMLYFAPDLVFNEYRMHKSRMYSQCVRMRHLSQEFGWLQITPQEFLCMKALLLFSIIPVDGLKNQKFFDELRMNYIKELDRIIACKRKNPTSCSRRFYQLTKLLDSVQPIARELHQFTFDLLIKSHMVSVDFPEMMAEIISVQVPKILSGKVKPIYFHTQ
# In short: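 MDA-kb2 human breast carcinoma cells carrying an MMTV-luciferase reporter (AR- and GR-responsive) were treated with compounds at 15 concentrations plus 3.0uM final nilutamide for 16hr at 37C without CO2; luminescence was read after ONE-Glo addition.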
smiles,measurement,setting,value
O=S(=O)(O)C(F)(F)F,Potency,[1],inactive
same,outcome,[2],inactive
same,Potency,[3],inactive
same,Potency,[4],inactive
same,Potency,[5],inactive
same,outcome,[6],inactive
same,Potency,[7],inactive
same,Potency,[8],inactive
same,Potency,[9],inactive
same,Potency,[10],inactive
same,outcome,[11],inactive
same,outcome,[12],inactive
same,outcome,[13],inactive
same,outcome,[14],inactive
Nc1ccc2ccccc2c1S(=O)(=O)O,Potency,[15],inactive
same,Potency,[4],inactive
same,outcome,[16],inactive
same,outcome,[6],inactive
same,Potency,[7],inactive
same,Potency,[8],inactive
same,Potency,[9],inactive
same,Potency,[17],inactive
same,Potency,[18],inactive
same,Potency,[10],inactive
same,outcome,[11],inactive
same,outcome,[12],inactive
same,outcome,[13],inactive
same,outcome,[14],inactive
CN(C)CCOc1ccccc1Cc1ccccc1,Potency,[1],inactive
same,outcome,[2],inactive
same,Potency,[3],inactive
same,Potency,[19],inactive
same,Potency,[4],26.6 µM (active)
same,outcome,[6],inactive
same,Potency,[7],29.8 µM (active)
same,Potency,[8],inactive
same,outcome,[11],inactive
same,outcome,[13],inactive
same,outcome,[14],inactive
CCCCCCOc1ccc(N)cc1,Potency,[1],inactive
same,Potency,[19],inactive
same,Potency,[4],17.2 µM (active)
same,Potency,[8],inactive
same,Potency,[9],inactive
same,Potency,[18],inactive
same,Potency,[10],inactive
same,outcome,[11],inactive
same,outcome,[12],inactive
same,outcome,[13],inactive
CCc1cc2cc(OC)c(OC)cc2c(Cc2ccccc2)n1,Potency,[1],inactive
same,outcome,[2],inactive
same,Potency,[19],inactive
same,Potency,[4],inactive
same,Potency,[20],inactive
same,outcome,[16],inactive
same,Potency,[5],inactive
same,outcome,[6],inactive
same,Potency,[7],inactive
same,Potency,[8],inactive
same,Potency,[9],inactive
same,Potency,[17],16.8 µM (active)
same,Potency,[18],inactive
same,outcome,[11],inactive
same,outcome,[12],inactive
same,outcome,[13],inactive
CS(=O)(=O)c1ccc([C@@H](O)[C@@H](CF)NC(=O)C(Cl)Cl)cc1,Potency,[1],inactive
same,Potency,[19],inactive
same,Potency,[4],inactive
same,outcome,[16],inactive
same,Potency,[5],inactive
same,outcome,[6],inactive
same,Potency,[7],inactive
same,Potency,[8],inactive
same,Potency,[9],inactive
same,Potency,[18],inactive
same,Potency,[10],inactive
same,outcome,[11],inactive
same,outcome,[12],inactive
same,outcome,[13],inactive
same,outcome,[14],inactive
O=C(O)c1ccccc1Nc1cc(Cl)ccc1C(=O)O,activity change,[1],"-0.0136% [at 18.9 µM, stronger effect = higher value]"
same,activation,[2],0.616% [at 19 µM]
same,"activity change, negative = cytotoxicity",[19],-0.898% [at 19 µM]
same,"activity change, negative = cytotoxicity",[4],-3.75% [at 19 µM]
same,"activity change, negative = cytotoxicity",[16],-13.6% [at 19 µM]
same,activation,[5],-1.25% [at 19 µM]
same,cAMP activity change,[6],0.0654% [at 18.9 µM]
same,"activity change, negative = inhibition",[7],2.68% [at 19 µM]
same,"activity change, negative = cytotoxicity",[8],-2.8% [at 19 µM]
same,Potency,[18],13 µM (active)
same,"viability change, negative = cytotoxic",[11],0.61% [at 15.8 µM]
same,"activity change, negative = cytotoxicity",[12],9.07% [at 15.8 µM]
same,activation,[13],-1.11% [at 15.8 µM]
same,"activity, negative = inhibition",[14],1.01% [at 10.5 µM]
CCCCOc1cc(C(=O)NCCN(CC)CC)c2ccccc2n1,Potency,[1],inactive
same,outcome,[2],inactive
same,outcome,[6],inactive
same,Potency,[8],inactive
same,outcome,[11],inactive
same,outcome,[12],inactive
same,outcome,[13],inactive
same,outcome,[14],inactive
COC(=O)N[C@H](C(=O)N[C@@H](Cc1ccccc1)[C@@H](O)CN(Cc1ccc(-c2ccccn2)cc1)NC(=O)[C@@H](NC(=O)OC)C(C)(C)C)C(C)(C)C,Potency,[1],inactive
same,outcome,[2],inactive
same,Potency,[3],inactive
same,Potency,[4],inactive
same,Potency,[5],inactive
same,outcome,[6],inactive
same,Potency,[7],inactive
same,Potency,[8],inactive
same,Potency,[9],inactive
same,Potency,[17],inactive
same,Potency,[18],inactive
same,outcome,[11],inactive
same,outcome,[12],inactive
same,outcome,[13],inactive
OCC(CBr)(CBr)CBr,Potency,[1],inactive
same,Potency,[19],inactive
same,Potency,[4],inactive
same,outcome,[16],inactive
same,Potency,[5],inactive
same,outcome,[6],inactive
same,Potency,[7],inactive
same,Potency,[8],inactive
same,Potency,[17],34.2 µM (active)
same,Potency,[18],inactive
same,outcome,[11],inactive
same,outcome,[13],inactive
same,outcome,[14],inactive
